Assay results taken from PubChem BioAssay AID463173 (ICCB-Longwood Screening Facility, Harvard Medical School, 2010).
Hit rate of the full screen: of about 52,000 compounds, about 1,700 (3.3%) were called active. This is one part of a sample in which actives are shown more often than they occur. A number with no mark means an inactive call. No stated cut-off is given here; in the data, active means survival mostly below about 52% (no sharp cut-off); inactive means mostly above about 56%.

What follows are compounds tested on Wild type (assay: growth inhibition of S. aureus wild type versus tarO mutant, primary screen, teichoic acid synthesis inhibitors, RN4220, OD600 (AID 463173)). Conditions: S. aureus RN4220 wild type/DeltatarO growth, OD600, 18 h, hits give low values, screened at 18.75 µg/mL (by protocol).

Compound	survival
CCOC(=O)c1cccc(NC(=O)C2(S(=O)(=O)c3ccc(C)cc3)CC2)c1	84%
Cc1cccc(-c2nc3c4ccccc4n(Cc4cccc(Cl)c4)c(=O)n3n2)c1	113%
Cc1ccc(N2C(=O)CS(=O)(=O)C23C(=O)N(Cc2cccc(F)c2)c2ccccc23)cc1Cl (stereo unspecified)	75%
COc1cccc(N2CCN(C(=O)c3cnc4c(-c5ccccc5)c(C)nn4c3C)CC2)c1	76%
CC(C)(Oc1ccc(Cl)cc1)C(=O)Nc1ccc(-c2nc3ncccc3o2)cc1	74%
COc1ccc(Cn2ccc3nc(C)c(C(=O)Nc4ccc(OC)cc4OC)cc3c2=O)cc1	0% (active)
COc1ccc(CCNc2nc(-c3ccc(OC)c(OC)c3)cc(C(F)(F)F)n2)cc1OC	0% (active)
OCc1cnc(SCc2ccc(F)cc2)n1Cc1ccc(F)cc1	85%
O=C(NCCCN1CCCCC1)c1[nH]c2ccccc2c1Sc1ccc(Cl)cc1	-1% (active)
O=C1CN(C(=O)c2ccccc2C(F)(F)F)C(c2ccccc2)c2cc(F)ccc2N1 (stereo unspecified)	66%
CCn1cc(C(=O)NCc2ccc(C)cc2)c(=O)c2cc(S(=O)(=O)N3CCC(C)CC3)ccc21	128%
COCCc1nn2c(=O)cc(COC(=O)COc3ccccc3C)nc2s1	80%
COc1ccc(-n2c(SCC(=O)NCc3ccco3)nc3c([nH]c4ccccc43)c2=O)cc1	75%
CCOc1ccc(S(=O)(=O)c2cc3cccc(OCC)c3oc2=O)cc1	81%
Cc1ccc(Sc2c(C)nn(C(=O)COc3ccccc3Br)c2C)cc1	90%
COc1ccc(-c2cc(C(=O)N3CCN(c4ccc(F)cc4)CC3)no2)cc1OC	72%
CCCC(C(=O)Nc1cc(C)c(Cl)cc1OC)N1Cc2ccccc2C1=O (stereo unspecified)	71%
COC(=O)c1cc2oc3ccccc3c2n1Cc1ccc(Cl)cc1	21%
CCn1c2ccccc2c2cc(NC(=O)COc3cccc(C)c3)ccc21	34%
COc1cccc2sc(N3CCN(C(=O)CS(=O)(=O)c4ccc(Cl)cc4)CC3)nc12	-6% (active)
Cc1ccc(-n2ncc3c(N4CCN(c5ccccc5)CC4)ncnc32)cc1C	69%
CCCCCOC(=O)CSc1ncnc2sc3c(c12)CCC(C)C3 (stereo unspecified)	-1% (active)
Cc1ccc(NC(=O)Nc2nnc(N3CCCCC3)s2)c(C)c1	97%
Cc1ccc(NC(=O)C2CCN(C(=O)c3cnn(-c4ccccc4)c3-n3cccc3)CC2)cc1C	84%
CCOC(=O)c1cccc(NC(c2nnc(-c3ccccc3)o2)c2ccccc2F)c1 (stereo unspecified)	87%
CCN(CC)S(=O)(=O)c1ccc2c(c1)N(CC(=O)Nc1cccc(C)c1C)C(=O)C1CCCN21 (stereo unspecified)	-4% (active)
